Screening results (PubChem)
The list is not random: actives were taken first. Their share in the collection is about 3.9%.
NSD2 inh = NSD2 histone methyltransferase inhibitors, primary screen, biochemical, AlphaScreen, single concentration, set 2. inhibition, % at 12.5 µM. AID 743445, 2014. NSD2 peptide methylation, 120 min. 310,000 compounds, 0.54% hits. Histone-lysine N-methyltransferase NSD2 (Homo sapiens), O96028; in the data active = inhibition above about 50%
Glyco luc inh = increase of ERlucT glycosylation luciferase signal, primary screen, N-linked glycosylation inhibitor project, D54 ERlucT cells, luminescence, set 2 | D54 ERlucT glycosylation luciferase reporter, 24 h; percent of 100 nM tunicamycin response | reporter increase, % at 12.5 µM | 360,000 compounds, 0.23% hits | AID 588692, 2011;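 active = mean luciferase reporter signal, scaled so untreated is 0 and the glycosylation-blocking control 100, at or above a set limit in every replicate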;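 also: luciferase carries N-glycosylation sites so blocking glycosylation raises the light; 0% = median of neutral control wells and 100% = median of 100 nM tunicamycin wells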
Casp6 inh = human caspase-6 inhibitors, primary screen, biochemical, VEID-R110 fluorescence, single point, set 2; 350,000 compounds, 0.53% hits; purified caspase-6, Z-VEID-R110 cleavage fluorescence; AID 686996, 2013; inhibition, % at 12.5 µM;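 active = mean inhibition across replicates at least about 35%, with every replicate also reaching that limit, limit read from the data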;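 also: 0% = median of neutral control wells and 100% = no fluorescence left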
SUMO Mot1 rescue = yeast Mot1-301 growth rescue at high temperature, primary screen, SUMOylation pathway inhibitor project, S. cerevisiae, ATP luminescence, 38.5C. S. cerevisiae Mot1-301 growth rescue; percent above DMSO median, 100 means doubled. growth rescue, % at 18.8 µM. 320,000 compounds, 1% hits;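 active = every valid replicate shows activation above 250% relative to neutral control wells; inactive = the rest, any valid replicate at or below 250%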;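 also: OY570 slx delta 5 strain wells were the positive control but not used for scaling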
ALR H2O2 inh = inhibitors of human ALR sulfhydryl oxidase, primary screen, biochemical, H2O2 detection, HRP-luminol luminescence, single point. 290,000 compounds, 3.8% hits. inhibition, % (test concentration not listed). purified ALR, DTT oxidation;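 active = mean replicate inhibition above about 79%, with every replicate also reaching it, limit read from the data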
CDK5 p35 inh = inhibitors of human CDK5/p35 kinase, primary screen, biochemical, single concentration | 330,000 compounds, 0.01% hits | Cyclin-dependent kinase 5 (Homo sapiens) + Cyclin-dependent kinase 5 activator 1 (Homo … | Recombinant CDK5/p35, ADP-Glo luminescence, 60 min | inhibition, % at 10 µM | AID 488839, 2010;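 active = highest replicate inhibition of at least 50% and at least 75% of replicates reaching 50%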;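 also: plate controls were DMSO neutral control for no effect and GW8510 at 10 µM for full effect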
* hit, by the source's call; / = no result given.

SMILES | NSD2 inh | Glyco luc inh | Casp6 inh | SUMO Mot1 rescue | ALR H2O2 inh | CDK5 p35 inh
COc1cc(C2CC(c3ccccc3)=NN2c2ccccc2)ccc1OCC(=O)O (configuration not stated) | / | 1 | 11 | 56 | 99* | 2
Cc1c(C(=O)O)sc2ncnc(N3CCCCC3C)c12 (configuration not stated) | -4 | 2 | / | 5 | 1 | -2
CNC[C@H]1OCCCC[C@H](C)Oc2ccc(NS(=O)(=O)c3ccccc3)cc2C(=O)N([C@@H](C)CO)C[C@H]1C | / | / | -3 | / | / | /
O=C(Oc1ccccc1C(=O)Nc1ccccc1)c1ccc(Br)c([N+](=O)[O-])c1 | 2 | 0 | 4 | 40 | 97* | 0
COc1cccc(-c2nc(CS(=O)(=O)CC(=O)NCCc3ccccc3)c(C)o2)c1 | -1 | 2 | -3 | 3 | 9 | 0
Cc1ccccc1S(=O)(=O)N1CC[C@@H]2[C@H](CO)Nc3ccc(-c4ccccc4)cc3[C@@H]21 | / | / | -1 | / | / | /
CCN(CC)c1ccc(NC(=O)c2ccccc2F)cc1 | -5 | 0 | / | -3 | 99* | 0
N#CCCN(Cc1ccccc1)C(=S)NC(=O)c1ccccc1 | 7 | 3 | / | 8 | 98* | 3
O=C(C[C@@H]1CC[C@@H]2[C@H](COC[C@H](O)CN2Cc2ccc(Cl)cc2)O1)NCc1ccccc1Cl | / | / | 2 | / | / | /
c1ccc(CNc2c3ccccc3nc3ccccc23)cc1 | / | 24 | -3 | 1 | -9 | 0
Cc1ccc(NCCC(=O)c2cccs2)cc1C | 5 | -11 | -3 | -12 | 99* | 0
Cc1nn(CC(C)C)c(Cl)c1C(=O)N(c1ccc(Cl)cc1F)S(C)(=O)=O | -3 | 26* | 5 | 14 | -3 | 1
CCOC(=O)Cc1csc(NC(=O)CSc2nnc(-c3ccc(NS(=O)(=O)CC)cc3)o2)n1 | -1 | -1 | / | -4 | 98* | -2
CCc1ccc(C(=O)NNc2ccc(Cl)cc2)cc1 | -4 | 3 | -3 | 95 | -12 | 0
CC(C)CC1(C(=O)O)NC(c2ccccc2O)C2C(=O)N(C(C)C)C(=O)C21 (configuration not stated) | / | 2 | -2 | -9 | 93* | -1
CC(=O)Nc1ccc(SCc2ncc(-c3ccccc3)o2)cc1 | 1 | -5 | 0 | -8 | 99* | 3
O=C(Cc1cnn(-c2ccccc2)c1)c1ccc(O)c(O)c1O | / | -2 | / | -14 | 100* | 1
Cc1ccc(NC2c3ncccc3C(=O)N2Cc2ccc(F)cc2)cc1 (configuration not stated) | 1 | -3 | 11 | 5 | 97* | 1
Cc1ccc(N(C(=O)c2cccs2)C2C=CS(=O)(=O)C2)cc1 (configuration not stated) | / | 2 | 1 | 1 | 96* | 1
O=C(Cc1cccc2ccccc12)Nc1ccccc1O | -2 | / | / | / | / | /
CN(Cc1ccco1)c1ncnc2ccc(-c3ccccc3Cl)cc12 | / | -6 | 1 | 7 | -3 | 1
NNc1nc2cc3c(cc2s1)OCCO3 | 4 | -4 | 7 | -17 | 99* | -1
CCOc1ccc(S(=O)(=O)NCCC(=O)N2CCN(c3ncccn3)CC2)cc1 | 1 | 1 | 1 | -4 | / | 0
COc1ccc(CCNC(=O)c2cc3c(=O)n4cccc(C)c4nc3n(Cc3ccco3)c2=N)cc1OC | -1 | 11 | 0 | -5 | 76* | -1
CCN(CC)CCNc1nc(-c2ccc(OC)cc2)c(-c2ccc(OC)cc2)s1 | 11 | -4 | 1 | -15 | 99* | 1
SMILES | NSD2 inh | Glyco luc inh | Casp6 inh | SUMO Mot1 rescue | ALR H2O2 inh | CDK5 p35 inh
Nc1ccc(OCCCc2c(N)nc(N)nc2N)cc1 | 2 | 2 | / | -22 | 99* | 1
Cc1ccc(-n2c(SCC(=O)Nc3ccc(Cl)cc3)nc(O)cc2=O)cc1 | 13 | 3 | 5 | 1 | 94* | /
CS(=O)(=O)Nc1ccc2c(c1)[C@H]1C[C@H](CC(=O)NCc3cccnc3)O[C@@H](CO)[C@H]1O2 | / | / | 2 | / | / | /
COc1ccc(CNC(=S)Nc2ccc(-c3ccccc3)cc2)cc1 | -6 | -1 | -1 | -9 | 95* | 2
C[C@@H]1CN([C@@H](C)CO)C(=O)c2cccc(NC(=O)C3CCCCC3)c2O[C@H]1CN(C)CC1CCCCC1 | / | / | -1 | / | / | /
O=C1C(Cl)=C(NCc2ccco2)C(=O)c2ccccc21 | 71* | -13 | 99* | / | / | 1
COc1ccc(NC(=O)N2CCCCN3[C@H](C2)[C@@H](c2ccc(C4=CCCC4)cc2)[C@@H]3CO)cc1 | / | / | -2 | / | / | /
CC(C)NC(=O)c1onc(CSc2ccccc2)c1C(=O)O | / | 0 | -1 | -5 | 33 | 0
NC(=S)N=Nc1ccc(NN=C(N)N)cc1 | / | -7 | -7 | 5 | 98* | 4
O=C1SC(c2ccccc2)=C/C1=C\N1CCCCC1 | 40 | 4 | -1 | 2 | 95* | -1
COc1ccc2[nH]c(C)c(-c3csc(N)n3)c2c1 | 27 | 3 | 3 | -4 | 99* | -1
CC(C)CC#Cc1cnc2c(c1)C(=O)N([C@H](C)CO)C[C@@H](C)[C@H](CN(C)C(=O)c1ccc(F)cc1)O2 | / | / | 0 | / | / | /
COc1ccccc1/C=C/CN1CCN(Cc2ccc(C)o2)C(CCO)C1 (configuration not stated) | 3 | 4 | / | -5 | 8 | 1
O=C1CCCC/C1=N\Nc1ccc(C2CCCCC2)cc1 | / | / | / | -25 | 98* | /
Cc1sc2nc(CSC(C)C(=O)Nc3cc(S(C)(=O)=O)ccc3Cl)[nH]c(=O)c2c1C (configuration not stated) | 1 | 0 | 6 | -25 | 98* | -2
O=C(Cc1ccncc1)Nc1ccc2c(c1)[C@H]1C[C@@H](CC(=O)N3CCc4ccccc4C3)O[C@H](CO)[C@H]1O2 | / | / | 0 | / | / | /
CO[C@H]1CN(C)C(=O)c2ccc(NC(C)=O)cc2OC[C@@H](C)N(C(=O)C2CC2)C[C@@H]1C | / | / | -3 | / | / | /
Cn1ncc(C#N)c1NC(=O)C1CC(c2ccc(Cl)c(Cl)c2)=NO1 (configuration not stated) | 6 | -2 | / | -13 | -3 | 2
Cc1nc(-c2cccc(S(=O)(=O)N3CCCCC3)c2)cs1 | -2 | -3 | -2 | -12 | 23 | 1
O=C(CSc1cccc2cccnc12)OCC(=O)c1ccc(Br)cc1 | -2 | 6 | / | -2 | -5 | -3
COc1ccc(NC(=O)c2ccc3c(SCC(=O)O)c4c(nc3c2)CCCC4)cc1Cl | 0 | / | 19 | / | -7 | /
O=C(CCCN1C(=O)/C(=C\c2cccs2)SC1=S)Nc1ccc(C(=O)O)cc1 | 13 | 3 | 1 | -24 | -16 | 0
